The nature of experiment [1]: Human pregnane X receptor (PXR) small molecule agonists, qHTS cell viability counter screen (AID 1346977). Also: nearly all actives have a fitted effect of over 50% in size. Also: potency is read from the fitted curve at half-maximal effect. An outline of the steps:
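Measures live-cell protease fluorescence (CellTiter-Fluor) in PXR-Luc HepG2 cells treated 24hr with compounds at 37C. Cells had 5hr to attach before pin transfer of DMSO solutions.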

Experiment [2] in a line: Caspase-3/7 induction in HepG2 cells by small molecules, qHTS assay (AID 1346978). Also: nearly all actives have a fitted effect of over 15% in size. Also: potency is read from the fitted curve at half-maximal effect. An outline of the steps:
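Wild-type HepG2 cells, 2,000/well, settled 5 hr at 37 C and 5% CO2, then compound-treated for 17 hr; caspase-3/7 activity read by luminescent Caspase-Glo 3/7 after 30 min at room temperature.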

Experiment [3] can be described thus: Caspase-3/7 induction in CHO-K1 cells by small molecules, qHTS cell viability counter screen (AID 1346979). Also: nearly all actives have a fitted effect of over 35% in size. Also: potency is read from the fitted curve at half-maximal effect. The essentials:
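In the same wells as the caspase read, viability of compound-treated wild-type CHO-K1 cells was assessed using CellTiter-Fluor, added after 16hr at 37C and measured by fluorescence following 1hr further incubation.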

Experiment [4] is described as follows: Caspase-3/7 induction in CHO-K1 cells by small molecules, qHTS assay (AID 1346980). Also: nearly all actives have a fitted effect of over 15% in size. An outline of the steps: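 Wild-type CHO-K1 cells exposed to compounds for 17hr at 37 C, 5% CO2. Caspase-3/7 activity then measured by Caspase-Glo 3/7 luminescence after 30min at room temperature.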
Experiment [5] is described as follows: Caspase-3/7 induction in HepG2 cells by small molecules, qHTS cell viability counter screen (AID 1346981). Also: series mostly up to about 92 µM; nearly all actives have a fitted effect of over 30% in size. The essentials:
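Cell viability is measured as a cytotoxicity counter screen alongside the Caspase-Glo 3/7 readout in identical wells. Wild-type HepG2 cells are treated with test compounds for 16 hr at 37 C before CellTiter-Fluor addition and a 1-hr incubation.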

The target in experiment [6] is Nuclear receptor subfamily 1 group I member 2 (Homo sapiens) (UniProt O75469). As to the kind of experiment: Human pregnane X receptor (PXR) small molecule agonists, qHTS assay (AID 1346982). Also: nearly all actives have a fitted effect of over 35% in size. Also: potency is read from the fitted curve at half-maximal effect. An outline of the steps: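 Cells: HepG2 stably carrying PXR-Luc. Medium held 5% charcoal-stripped FBS. Compounds in DMSO added after 5 hr plating, incubated 24 hr, then luminescence quantified with ONE-Glo.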

The target in experiment [7] is Acetylcholinesterase (Homo sapiens) (UniProt P22303). Kind of experiment: Acetylcholinesterase (AChE) small molecule antagonists: colormetric cell-based qHTS assay (AID 1347395; calls by dose curve; also: nearly all actives have a fitted effect of over 30% in size). An outline of the steps: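 Endogenous AChE of human neuroblastoma SH-SY5Y cells was measured with an Ellman-type DTNB/acetylthiocholine mix. Compound pretreatment lasted 30 min at 37 C; substrate reaction ran 90 min at 37 C.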

Experiment [8] has the same target. As to the kind of experiment: Acetylcholinesterase (AChE) small molecule antagonists: enzyme-based qHTS assay (AID 1347397; calls by dose curve; also: nearly all actives have a fitted effect of over 55% in size; also: potency is read from the fitted curve at half-maximal effect). The note with it: Potency: AChE enzyme activity inhibition. The essentials: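 Colorimetric DTNB read-out of thiocholine released from acetylthiocholine by recombinant human AChE (50 mU/mL as dispensed). Compounds were preincubated 30 min at RT before substrate/DTNB addition, with a 10 min RT reaction.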

Experiment [9] shares this target. Kind of experiment: Acetylcholinesterase (AChE) small molecule antagonists: fluorescence cell-based qHTS assay (AID 1347398; calls by dose curve; also: nearly all actives have a fitted effect of over 50% in size; also: potency is read from the fitted curve at half-maximal effect). Particulars: Potency: AChE activity. The essentials:
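SH-SY5Y, 2,000 cells/well, attached overnight; cmpd 30 min 37 C; acetylthiocholine/Thiolite Green cocktail 40 min RT; fluorescence Ex/Em 490/520 nm.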

Experiment [10] shares this target. As to the kind of experiment: Acetylcholinesterase (AChE) small molecule antagonists: enzyme-based qHTS assay with human liver microsomes (AID 1347399; calls by dose curve; also: nearly all actives have a fitted effect of over 60% in size). Particulars: Potency: qHTS inhibition. The essentials:
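Recombinant human AChE (50 mU/mL in the enzyme mix) and human liver microsomes (0.25 mg/mL final) were preincubated with compound and NADPH (0.25 mg/mL final) for 30 min at 37 C. Acetylthiocholine/DTNB was then added; thiocholine was read colorimetrically after 10 min at room temperature.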

The target in experiment [11] is Cytochrome P450 2D6 (Homo sapiens) (UniProt P10635). Kind of experiment: Cytochrome P450 Family 2 Subfamily D Member 6 (CYP2D6) small molecule antagonists: luciferase reporter qHTS assay (AID 1671196). Also: nearly all actives have a fitted effect of over 50% in size. Also: potency is read from the fitted curve at half-maximal effect. An outline of the steps:
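Enzyme and proluciferin substrate were first combined with test chemical for 10 min at room temperature. Adding NADPH regeneration solution started a 1 h reaction, stopped with luciferin detection reagent and read by luminescence 20 min later.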

Experiment [12] addresses Cytochrome P450 2C19 (Homo sapiens) (UniProt P33261). Kind of experiment: Cytochrome P450 Family 2 Subfamily C Member 19 (CYP2C19) small molecule antagonists: luciferase reporter qHTS assay (AID 1671197). Also: nearly all actives have a fitted effect of over 65% in size. Also: potency is read from the fitted curve at half-maximal effect. The essentials:
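CYP2C19 P450-Glo, 1536-well qHTS. Cpd + enzyme/proluciferin substrate 10 min RT; + NADPH regen, 37C 1 h; stop with luciferin detection reagent, 20 min RT, luminescence (RLU). Pos ctrl ketoconazole.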

In experiment [13] the target is Cytochrome P450 2C9 (Homo sapiens) (UniProt P11712). Kind of experiment: Cytochrome P450 Family 2 Subfamily C Member 9 (CYP2C9) small molecule antagonists: luciferase reporter qHTS assay (AID 1671198). Also: nearly all actives have a fitted effect of over 50% in size. Also: potency is read from the fitted curve at half-maximal effect. An outline of the steps:
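P450-Glo proluciferin substrate with CYP2C9 enzyme; 10 min RT preincubation, then NADPH regeneration 1 h at 37C; luciferin detection reagent 20 min RT, luminescence in relative luminescence units.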

The target in experiment [14] is Cytochrome P450 1A2 (Homo sapiens) (UniProt P05177). As to the kind of experiment: Cytochrome P450 Family 1 Subfamily A Member 2 (CYP1A2) small molecule antagonists: luciferase reporter qHTS assay (AID 1671199). Also: nearly all actives have a fitted effect of over 50% in size. Also: potency is read from the fitted curve at half-maximal effect. An outline of the steps: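 Compounds were incubated with CYP1A2 and a luminogenic proluciferin substrate for 10 min at room temperature before the reaction was started with NADPH regeneration solution. After 1 h, detection reagent was added and light output, proportional to CYP activity, was recorded.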

Experiment [15] deals with Voltage-gated inwardly rectifying potassium channel KCNH2 (Homo sapiens) (UniProt Q12809). As to the kind of experiment: Human Ether-a-go-go-Related Gene (hERG) channel small molecule antagonists: fluorescence cell-based qHTS assay (AID 1671200). The essentials:
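Quantitative HTS in hERG-U2OS cells: thallium entry through the channel reports activity, read as continuous 480/540 nm fluorescence over 2 min after stimulus addition.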

The target in experiment [16] is Cytochrome P450 3A4 (Homo sapiens) (UniProt P08684). Kind of experiment: Cytochrome P450 Family 3 Subfamily A Member 4 (CYP3A4) small molecule antagonists: luciferase reporter qHTS assay (AID 1671201). Also: nearly all actives have a fitted effect of over 50% in size. Also: potency is read from the fitted curve at half-maximal effect. The essentials: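 Inhibition of CYP3A4 is measured as loss of light: the enzyme converts a proluciferin substrate to luciferin, detected luminescently. Reaction ran 1 h at room temperature with NADPH regeneration after a 10 min compound preincubation.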

For eleven compounds, Potency results are on record in PubChem BioAssay (Tox21).

“And” between values parts separate entries of the source, which are not always exact repeats. Identical values can stand only once. Results filed as inconclusive are left out. Some structures have more than one record in an assay (separate samples or runs), and their calls can disagree. The source made the active and inactive calls. Unless noted, calls follow the shape of the dose curve; as a rule, active = well fitted curve in the direction sought with a large enough effect in the repeat runs; inconclusive = weak or mixed curves; inactive = no such curve, though single readings can be large; an effect the other way counts as inactive or inconclusive.

Voltage-gated inwardly rectifying potassium channel KCNH2 (Homo sapiens), sequence (Q12809 whole entry, looked up): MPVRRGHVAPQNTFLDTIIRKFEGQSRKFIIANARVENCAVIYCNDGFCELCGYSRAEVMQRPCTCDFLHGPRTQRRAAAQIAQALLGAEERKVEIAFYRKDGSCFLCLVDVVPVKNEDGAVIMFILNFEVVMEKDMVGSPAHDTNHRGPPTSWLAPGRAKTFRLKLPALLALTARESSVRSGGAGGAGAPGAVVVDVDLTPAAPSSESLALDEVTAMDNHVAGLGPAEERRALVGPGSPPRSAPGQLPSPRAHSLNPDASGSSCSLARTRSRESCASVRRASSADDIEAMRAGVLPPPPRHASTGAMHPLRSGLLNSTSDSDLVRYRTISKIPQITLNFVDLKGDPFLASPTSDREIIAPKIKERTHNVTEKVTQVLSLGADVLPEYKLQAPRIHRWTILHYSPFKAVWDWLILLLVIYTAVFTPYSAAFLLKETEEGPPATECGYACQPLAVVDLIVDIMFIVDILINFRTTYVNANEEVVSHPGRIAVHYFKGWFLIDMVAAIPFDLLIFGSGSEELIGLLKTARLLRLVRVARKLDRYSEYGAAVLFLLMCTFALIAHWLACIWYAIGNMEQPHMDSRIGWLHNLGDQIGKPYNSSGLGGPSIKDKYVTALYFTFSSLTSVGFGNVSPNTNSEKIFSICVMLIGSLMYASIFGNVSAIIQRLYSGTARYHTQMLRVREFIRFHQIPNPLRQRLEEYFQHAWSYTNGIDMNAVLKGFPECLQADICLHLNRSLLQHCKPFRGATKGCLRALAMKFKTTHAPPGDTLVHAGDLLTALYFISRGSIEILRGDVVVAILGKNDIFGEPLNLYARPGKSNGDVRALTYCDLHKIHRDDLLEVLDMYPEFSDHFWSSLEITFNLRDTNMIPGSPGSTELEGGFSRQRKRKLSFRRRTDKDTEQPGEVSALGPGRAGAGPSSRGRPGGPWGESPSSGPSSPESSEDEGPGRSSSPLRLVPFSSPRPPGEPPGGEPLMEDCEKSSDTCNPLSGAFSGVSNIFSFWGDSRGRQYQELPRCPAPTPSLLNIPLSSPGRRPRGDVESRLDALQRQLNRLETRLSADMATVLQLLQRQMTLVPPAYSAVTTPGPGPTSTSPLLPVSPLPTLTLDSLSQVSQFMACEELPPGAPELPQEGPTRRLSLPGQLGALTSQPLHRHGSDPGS
Cytochrome P450 2C19 (Homo sapiens), sequence (P33261 whole entry, looked up): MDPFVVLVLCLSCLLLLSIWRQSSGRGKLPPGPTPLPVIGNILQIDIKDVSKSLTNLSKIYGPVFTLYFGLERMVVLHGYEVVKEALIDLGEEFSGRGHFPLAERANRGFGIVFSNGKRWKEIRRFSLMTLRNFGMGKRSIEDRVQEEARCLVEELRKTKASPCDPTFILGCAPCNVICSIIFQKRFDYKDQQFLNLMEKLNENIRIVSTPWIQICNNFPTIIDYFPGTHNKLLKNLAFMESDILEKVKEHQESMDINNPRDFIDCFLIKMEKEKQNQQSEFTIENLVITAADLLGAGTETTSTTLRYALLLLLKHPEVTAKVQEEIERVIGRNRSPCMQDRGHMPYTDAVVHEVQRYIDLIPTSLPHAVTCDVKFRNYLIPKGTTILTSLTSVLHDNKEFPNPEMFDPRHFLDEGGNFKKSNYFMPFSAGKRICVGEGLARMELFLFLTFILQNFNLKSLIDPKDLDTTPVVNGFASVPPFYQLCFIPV
Acetylcholinesterase (Homo sapiens), sequence (P22303 whole entry, looked up): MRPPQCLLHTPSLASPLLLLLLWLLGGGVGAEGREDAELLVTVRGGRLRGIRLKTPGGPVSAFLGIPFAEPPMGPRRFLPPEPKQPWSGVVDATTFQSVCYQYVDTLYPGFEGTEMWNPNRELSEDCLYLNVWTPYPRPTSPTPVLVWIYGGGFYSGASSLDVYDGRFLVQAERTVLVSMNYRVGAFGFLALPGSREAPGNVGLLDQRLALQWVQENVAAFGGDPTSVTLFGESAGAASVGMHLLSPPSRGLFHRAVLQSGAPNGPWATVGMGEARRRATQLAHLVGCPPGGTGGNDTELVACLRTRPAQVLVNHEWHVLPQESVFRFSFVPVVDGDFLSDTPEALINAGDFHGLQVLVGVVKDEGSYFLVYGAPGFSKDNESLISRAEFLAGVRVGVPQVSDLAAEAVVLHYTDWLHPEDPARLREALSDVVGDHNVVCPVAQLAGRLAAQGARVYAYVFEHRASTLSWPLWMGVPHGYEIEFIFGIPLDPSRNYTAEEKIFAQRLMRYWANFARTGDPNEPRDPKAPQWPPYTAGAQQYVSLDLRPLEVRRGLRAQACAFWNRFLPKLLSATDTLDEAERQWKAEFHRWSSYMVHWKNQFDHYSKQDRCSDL
Cytochrome P450 3A4 (Homo sapiens), sequence (P08684 whole entry, looked up): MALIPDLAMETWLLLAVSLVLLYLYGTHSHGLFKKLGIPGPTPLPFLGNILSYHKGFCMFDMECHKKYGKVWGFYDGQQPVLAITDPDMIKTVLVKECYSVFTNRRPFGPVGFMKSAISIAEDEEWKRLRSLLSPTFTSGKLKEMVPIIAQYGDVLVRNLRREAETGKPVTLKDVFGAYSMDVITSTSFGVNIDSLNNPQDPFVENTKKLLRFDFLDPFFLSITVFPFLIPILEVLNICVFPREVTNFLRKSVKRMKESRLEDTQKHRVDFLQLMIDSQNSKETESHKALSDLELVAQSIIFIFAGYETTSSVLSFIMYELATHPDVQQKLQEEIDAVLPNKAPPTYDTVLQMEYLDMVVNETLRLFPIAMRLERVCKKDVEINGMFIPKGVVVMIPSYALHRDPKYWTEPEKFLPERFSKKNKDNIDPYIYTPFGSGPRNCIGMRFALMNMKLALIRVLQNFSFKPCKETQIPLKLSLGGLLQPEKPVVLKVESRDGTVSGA
Cytochrome P450 1A2 (Homo sapiens), sequence (P05177 whole entry, looked up): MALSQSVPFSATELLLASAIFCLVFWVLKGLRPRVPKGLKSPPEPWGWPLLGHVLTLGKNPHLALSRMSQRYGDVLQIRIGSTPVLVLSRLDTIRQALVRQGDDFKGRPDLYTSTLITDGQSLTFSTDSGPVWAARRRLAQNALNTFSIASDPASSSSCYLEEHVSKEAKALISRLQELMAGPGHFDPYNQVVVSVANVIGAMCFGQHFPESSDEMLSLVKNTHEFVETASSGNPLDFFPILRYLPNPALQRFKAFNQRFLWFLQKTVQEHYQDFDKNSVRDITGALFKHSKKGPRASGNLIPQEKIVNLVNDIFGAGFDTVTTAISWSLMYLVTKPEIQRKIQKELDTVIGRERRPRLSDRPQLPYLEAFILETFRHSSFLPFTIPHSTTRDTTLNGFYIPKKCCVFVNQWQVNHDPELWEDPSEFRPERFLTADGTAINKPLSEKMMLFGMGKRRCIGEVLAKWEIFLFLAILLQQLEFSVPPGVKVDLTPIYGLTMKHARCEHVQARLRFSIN
Cytochrome P450 2D6 (Homo sapiens), sequence (P10635 whole entry, looked up): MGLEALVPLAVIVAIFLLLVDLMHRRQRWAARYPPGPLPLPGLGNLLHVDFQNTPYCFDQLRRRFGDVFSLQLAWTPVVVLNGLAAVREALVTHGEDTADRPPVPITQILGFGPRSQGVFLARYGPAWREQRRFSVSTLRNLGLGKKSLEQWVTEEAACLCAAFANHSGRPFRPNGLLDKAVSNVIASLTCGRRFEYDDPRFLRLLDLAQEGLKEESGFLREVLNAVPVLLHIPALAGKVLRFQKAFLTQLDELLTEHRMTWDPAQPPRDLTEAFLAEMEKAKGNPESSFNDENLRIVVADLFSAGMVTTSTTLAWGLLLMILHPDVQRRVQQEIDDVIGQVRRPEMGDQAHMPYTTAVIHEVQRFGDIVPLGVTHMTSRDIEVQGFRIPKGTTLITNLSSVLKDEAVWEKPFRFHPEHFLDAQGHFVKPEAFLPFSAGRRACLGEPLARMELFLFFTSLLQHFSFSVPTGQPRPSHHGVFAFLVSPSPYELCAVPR
Cytochrome P450 2C9 (Homo sapiens), sequence (P11712 whole entry, looked up): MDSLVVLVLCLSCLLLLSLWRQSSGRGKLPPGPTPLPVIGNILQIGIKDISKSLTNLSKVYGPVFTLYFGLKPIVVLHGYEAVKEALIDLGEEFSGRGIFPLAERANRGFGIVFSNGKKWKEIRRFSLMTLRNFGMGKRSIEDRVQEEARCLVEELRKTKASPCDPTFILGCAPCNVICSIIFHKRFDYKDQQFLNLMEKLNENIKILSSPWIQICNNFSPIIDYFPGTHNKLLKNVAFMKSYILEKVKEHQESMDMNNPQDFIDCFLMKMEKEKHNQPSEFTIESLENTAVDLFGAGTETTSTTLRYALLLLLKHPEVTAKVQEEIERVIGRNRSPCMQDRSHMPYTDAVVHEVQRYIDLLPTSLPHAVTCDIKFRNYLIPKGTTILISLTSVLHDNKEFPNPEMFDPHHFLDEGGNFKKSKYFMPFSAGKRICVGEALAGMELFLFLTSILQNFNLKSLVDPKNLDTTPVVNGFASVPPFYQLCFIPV
Nuclear receptor subfamily 1 group I member 2 (Homo sapiens), sequence (O75469 whole entry, looked up): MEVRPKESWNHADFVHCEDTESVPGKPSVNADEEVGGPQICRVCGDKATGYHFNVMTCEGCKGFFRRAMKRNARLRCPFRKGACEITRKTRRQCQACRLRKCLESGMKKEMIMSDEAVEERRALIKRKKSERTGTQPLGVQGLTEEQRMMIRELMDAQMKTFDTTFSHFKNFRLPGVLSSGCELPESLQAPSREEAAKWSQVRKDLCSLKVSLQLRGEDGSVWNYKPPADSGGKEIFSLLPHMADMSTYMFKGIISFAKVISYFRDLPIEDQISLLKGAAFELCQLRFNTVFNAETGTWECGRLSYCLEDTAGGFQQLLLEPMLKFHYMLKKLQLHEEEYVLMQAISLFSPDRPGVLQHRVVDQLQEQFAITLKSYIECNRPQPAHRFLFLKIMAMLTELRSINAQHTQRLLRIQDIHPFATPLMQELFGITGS

Take `S=c1[nH]c2ccccc2[nH]1`: the Potency in experiment [1] is 50.1 µM (active) and inactive; in experiment [3], 13.7 µM (active) and inactive; in experiment [6], 68.7 µM (active); in experiment [8] it was 35.7 µM (active) and inactive; in experiment [9], 10.1 µM (active) and inactive; in experiment [12] it was 39.9 µM (active). Further, the Potency is 35.7 µM (active) and 35.6 µM (active) in [14]; 5.65 µM (active) and 7.96 µM (active) in [16]. Also, the Potency entry in experiment [2], in experiment [4], in experiment [5], in [7], in experiment [10] and in experiment [11] was “inactive” each time. Moreover, the Potency result in experiment [13] and in experiment [15] was “inactive” in each case.

In the case of `N#CC(c1ccccc1)c1ccccc1`, the Potency result in experiment [1], in experiment [2], in [3], in experiment [4], in experiment [5] and in experiment [6] was “inactive” throughout. The Potency result in [7], in [8], in [9], in experiment [10], in experiment [11] and in experiment [15] was “inactive” throughout. Further, the Potency in experiment [12] is 4.48 µM (active) and 5.03 µM (active); in experiment [13], 22.4 µM (active) and 35.6 µM (active).

Take `O=C1CCCO1`: the Potency result in [1], in [2], in [3], in experiment [4], in experiment [5] and in experiment [6] was “inactive” in each case. In addition, the Potency entry in experiment [7], in experiment [8], in experiment [9], in [10], in [11] and in experiment [12] was “inactive” throughout. In addition, the Potency result in experiment [13], in experiment [15] and in experiment [16] was “inactive” in each case. Besides, the Potency in [14] is 34.7 µM (active) and inactive.

Take `C[C@]12CCC(=O)C=C1CC[C@@H]1[C@@H]2CC[C@@]2(C)[C@H]1CC[C@]2(C)O`: the Potency result in experiment [1], in [2], in experiment [4], in [5], in experiment [7] and in experiment [8] was “inactive” throughout. Also, the Potency result in experiment [9], in experiment [10], in [14], in [15] and in experiment [16] was “inactive” throughout. In addition, the Potency in [3] is 50.4 µM (active); in experiment [6], 43.6 µM (active) and inactive; in [11] it was 45.2 µM (active) and inactive; in experiment [12], 35.9 µM (active) and inactive; in experiment [13], 35.9 µM (active).

Regarding `CCC/C=N/O`, the Potency result in experiment [1], in experiment [2], in experiment [3], in experiment [4], in experiment [5] and in experiment [6] was “inactive” throughout. Further, the Potency entry in [7], in experiment [10], in experiment [11], in experiment [12], in [13] and in experiment [14] was “inactive” in each case. Further, the Potency entry in [15] and in experiment [16] was “inactive” throughout. Moreover, the Potency was 34.2 µM (active) and inactive in experiment [8]; 8.6 µM (active) and inactive in [9].

On to `CNC(=S)S`, for which the Potency entry in [1], in [2], in [3], in [4], in experiment [5] and in experiment [6] was “inactive” in each case. Also, the Potency entry in experiment [7], in experiment [8], in experiment [9], in experiment [10], in experiment [11] and in [14] was “inactive” each time. Besides, the Potency result in [15] and in experiment [16] was “inactive” in each case. For the same compound, the Potency in experiment [12] is 38.9 µM (active); in [13], 61.7 µM (active).

In the case of `O=C(O)CF`, the Potency entry in experiment [1], in experiment [2], in experiment [3], in experiment [4], in experiment [5] and in experiment [6] was “inactive” in each case. The Potency result in [7], in experiment [8], in experiment [9], in experiment [10], in experiment [11] and in experiment [12] was “inactive” in each case. For the same compound, the Potency entry in [13], in experiment [14], in experiment [15] and in [16] was “inactive” each time.

`C[N+](C)(C)CC(=O)[O-]`: the Potency result in experiment [1], in [2], in experiment [3], in experiment [4], in experiment [5] and in experiment [6] was “inactive” in each case. Moreover, the Potency result in experiment [7], in [8], in [9], in [10], in experiment [11] and in experiment [12] was “inactive” in each case. Further, the Potency result in experiment [13], in experiment [14], in [15] and in experiment [16] was “inactive” each time.

With `Cc1ccc([N+](=O)[O-])cc1`, the Potency result in [1], in [2], in [3], in [4], in experiment [5] and in [6] was “inactive” throughout. The Potency entry in [7], in experiment [8], in [9], in [10], in experiment [11] and in experiment [12] was “inactive” in each case. The Potency entry in experiment [13], in experiment [14], in experiment [15] and in experiment [16] was “inactive” throughout.

On to `C[C@]12CC[C@H]3[C@@H](CCC4=CC(=O)CC[C@@H]43)[C@@H]1CC[C@@H]2O`, for which the Potency result in experiment [1], in experiment [2], in experiment [3], in experiment [4], in experiment [5] and in experiment [6] was “inactive” each time. In addition, the Potency result in [7], in [8], in experiment [9], in experiment [10], in experiment [11] and in experiment [13] was “inactive” each time. The Potency entry in [14], in experiment [15] and in [16] was “inactive” each time. Moreover, the Potency in [12] was 39.6 µM (active) and 8.71 µM (active).

On to `OCCOCCO`, for which the Potency entry in experiment [1], in experiment [4], in [5], in experiment [7], in [8] and in [9] was “inactive” each time. In addition, the Potency result in experiment [10], in [11], in experiment [13], in [14], in experiment [15] and in experiment [16] was “inactive” each time. In addition, the Potency in [2] was 31.5 µM (active) and inactive; in [3], 7.92 µM (active) and inactive; in experiment [6], 62.9 µM (active) and inactive; in [12], 82.1 µM (active) and inactive.
